Measurements from PubChem BioAssay (EPA / NIEHS).
Calls of active or inactive are those of the source. How the source made its calls: active means hit-call score of the fitted dose curve at least 0.9, where 1 is the maximum; inactive means score below 0.9.

How the values were obtained:
[1] = ATG_M_61_CIS: Attagene CIS-FACTORIAL HepG2 Assay for M61 Transcription Factor (Internal Marker) (AID 2282937); details: HepG2 Attagene CIS-FACTORIAL M61 internal marker reporter; actives raise or lower the signal
How it was run: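 HepG2 cells transiently transfected with cis-element-driven multiple reporter transcription units, dosed for 24 h. Reporter mRNA measured by RT-PCR, 6-FAM primer-extension labelling, HpaI digestion and capillary electrophoresis; bidirectional fit versus DMSO baseline.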

[2] = ATG_EGR_CIS: Attagene CIS-FACTORIAL HepG2 Assay for human Early Growth Response 1 (EGR1) (AID 2282938); details: HepG2 Attagene CIS-FACTORIAL EGR reporter mRNA; actives raise or lower the signal
How it was run: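 HepG2 cells transiently transfected with cis-promoter-driven multiplexed reporter transcription units; reporter mRNA measured 24 h after compound dosing by RT-PCR, 6-FAM primer extension, HpaI digestion and capillary electrophoresis. Bidirectional fit versus DMSO baseline.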

[3] = ATG_M_19_CIS: Attagene CIS-FACTORIAL HepG2 Assay for M19 Transcription Factor (Internal Marker) (AID 2282939); details: HepG2 Attagene CIS-FACTORIAL M19 internal marker reporter; actives raise or lower the signal
How it was run: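 Signals come from fluorescence of labelled reporter-specific PCR fragments resolved by capillary electrophoresis, following 24 h treatment of HepG2 cells transfected with cis-promoter reporter units; activity was fitted in both directions relative to DMSO.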

[4] = ATG_Ets_CIS: Attagene CIS-FACTORIAL HepG2 Assay for human Erythroblast Transformation Specific (ETS) (AID 2282941); details: HepG2 ETS cis-reporter transcription, actives raise or lower the signal
How it was run: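 Multiplexed reporter transcript profiling: HepG2, 24 h treatment, total RNA to cDNA, PCR, 6-FAM labelling, HpaI cut, capillary electrophoresis. Gain- or loss-of-signal fitted against DMSO.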

[5] = target: Hepatocyte nuclear factor 3-beta (Homo sapiens) (UniProt Q9Y261); assay: ATG_FoxA2_CIS: Attagene CIS-FACTORIAL HepG2 Assay for human Forkhead box A2 (FOXA2) (AID 2282942); details: HepG2 cis-reporter transcription factor activity, 24 h; actives raise or lower the signal
Sequence of Hepatocyte nuclear factor 3-beta (Homo sapiens) (Q9Y261 whole entry, looked up): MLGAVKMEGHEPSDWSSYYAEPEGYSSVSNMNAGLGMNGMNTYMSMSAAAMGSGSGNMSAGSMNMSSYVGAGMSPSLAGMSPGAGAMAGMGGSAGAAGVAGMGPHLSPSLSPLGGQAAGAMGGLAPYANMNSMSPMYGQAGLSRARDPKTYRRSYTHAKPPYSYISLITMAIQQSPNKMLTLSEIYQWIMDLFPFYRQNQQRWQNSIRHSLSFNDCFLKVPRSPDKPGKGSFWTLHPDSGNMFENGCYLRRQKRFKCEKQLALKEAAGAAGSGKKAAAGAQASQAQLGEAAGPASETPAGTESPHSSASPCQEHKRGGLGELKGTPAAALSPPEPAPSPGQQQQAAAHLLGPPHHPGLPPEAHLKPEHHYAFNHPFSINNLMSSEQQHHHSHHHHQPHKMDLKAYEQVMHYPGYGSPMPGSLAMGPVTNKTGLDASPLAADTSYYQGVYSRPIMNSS
How it was run: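 HepG2 cells transiently transfected with multiple cis-regulated reporter transcription units, dosed for 24 h. Reporter mRNA measured by RT-PCR, 6-FAM labelling, HpaI digestion and capillary electrophoresis; bidirectional fitting against DMSO baseline.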

[6] = ATG_FoxO_CIS: Attagene CIS-FACTORIAL HepG2 Assay for human Forkhead box O (FoxO) (AID 2282943); details: HepG2 Attagene cis-reporter, FoxO element, mRNA; actives raise or lower the signal
How it was run: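 HepG2 cells transiently transfected with cis-promoter-driven multiple reporter transcription units; 24 h after chemical dosing, reporter mRNA quantified by RT-PCR, fluorescent primer extension, HpaI digestion and capillary electrophoresis. Bidirectional fitting versus DMSO baseline.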

[7] = ATG_GLI_CIS: Attagene CIS-FACTORIAL HepG2 Assay for human Zinc Finger Protein GLI1 (AID 2282945); details: HepG2, Attagene cis-factorial reporter mRNA, GLI element; actives raise or lower the signal
How it was run: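 HepG2 cells transiently transfected with cis-promoter multiplexed reporter units report endogenous transcription factor activity. After 24 h chemical exposure, reporter mRNA was quantified by RT-PCR, 6-FAM labelling, HpaI digestion and capillary electrophoresis, with bidirectional fitting against DMSO.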

[8] = ATG_GATA_CIS: Attagene CIS-FACTORIAL HepG2 Assay for human GATA Binding Protein (AID 2282944); details: HepG2 GATA cis-element reporter, Attagene multiplex mRNA; actives raise or lower the signal
How it was run: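 After transfecting HepG2 cells with multiple cis-regulated reporter units, chemicals are dosed for 24 h; isolated RNA undergoes RT-PCR and fluorescent labeling before capillary electrophoresis, with activity expressed against DMSO.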

[9] = ATG_ERE_CIS: Attagene CIS-FACTORIAL HepG2 Assay for Estrogen Response Element (ERE) (AID 2282940); details: HepG2 ERE cis-reporter, Attagene RNA transcript; actives raise or lower the signal
How it was run: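 Fluorescence of capillary-separated, FAM-labelled reporter cDNA fragments indicates reporter mRNA levels in HepG2 cells exposed to chemicals for 24 h. Transient transfection with cis-regulated units; data fitted in both directions against DMSO.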

Measured: AC50

Clc1ccccc1Cl
inactive: [1] | [2] | [3] | [4] | [5] | [6] | [7]

CN(C)[C@@H]1C(=O)C(C(N)=O)=C(O)[C@@]2(O)C(=O)C3=C(O)c4c(O)cccc4[C@@](C)(O)[C@H]3C[C@@H]12
inactive: [1] | [2] | [4] | [5] | [6] | [8] | [7]

OCCCl
inactive: [1] | [2] | [4] | [5] | [6] | [7]

COC(=O)c1ccccc1N
inactive: [1] | [2] | [4] | [5] | [6] | [8] | [7]

CC(C)(C)OOC(C)(C)CCC(C)(C)OOC(C)(C)C
inactive: [1] | [2] | [4] | [5] | [6] | [7]

O=C(Oc1ccc(Br)cc1)N1CCN2CCC1CC2
inactive: [1] | [2] | [9] | [4] | [5] | [6] | [7]

CCCCOC(=O)c1ccccc1C(=O)OCc1ccccc1
inactive: [1] | [2] | [3] | [4] | [5] | [6] | [8] | [7]

Clc1ccc(Cl)c(Cl)c1
inactive: [1] | [2] | [3] | [4] | [5] | [6] | [7]

CCCCCCCCOC(=O)c1ccc(C(=O)OCCCCCCCC)c(C(=O)OCCCCCCCC)c1
active: [7] 26.3 µM
inactive: [1] | [2] | [4] | [5] | [6] | [8]

CNC(=O)Oc1cccc2c1OC(C)(C)C2
inactive: [1] | [2] | [9] | [4] | [5] | [6] | [8] | [7]

CC(C)N(Cc1ccccc1)C(=O)C(C)(C)C
inactive: [1] | [2] | [4] | [5] | [6] | [7]

Nc1ccc(Cc2ccc(N)cc2)cc1
inactive: [1] | [2] | [4] | [5] | [6] | [7]

COC(=O)Nc1nc2ccccc2[nH]1
inactive: [1] | [2] | [4] | [5] | [6] | [7]

O=[N+]([O-])C(Br)(CO)CO
inactive: [1] | [9] | [4] | [5] | [6] | [8]
active: [2] 100 µM | [7] 169 µM

Cc1cccc(N)c1N
active: [2] 106 µM | [4] 77.1 µM
inactive: [1] | [3] | [5] | [6] | [7]

Oc1ccc2ccc3cccc4ccc1c2c34
inactive: [1] | [2] | [4] | [5] | [6] | [8] | [7]

COP(=S)(OC)SCN1C(=O)c2ccccc2C1=O
inactive: [1] | [2] | [3] | [4] | [5] | [6] | [8] | [7]

O=C(N[C@H](c1ccccc1)[C@@H]1CN2CCC1CC2)c1c(Cl)ccc(C(F)(F)F)c1Cl
inactive: [1] | [2] | [3] | [4] | [5] | [6] | [8] | [7]

CN(C)C(=O)Nc1ccc(Cl)cc1
inactive: [1] | [2] | [4] | [5] | [6] | [7]

c1ccc(N=Nc2ccccc2)cc1
inactive: [1] | [2] | [4] | [5] | [6] | [7]

O=P(OCCCl)(OCCCl)OCCCl
inactive: [1] | [2] | [4] | [5] | [6] | [7]

Cc1ccc(N)c(N)c1
active: [2] 28.3 µM
inactive: [1] | [3] | [4] | [5] | [6] | [7]

N#CC(Br)(Br)C(N)=O
inactive: [1] | [2] | [4] | [5] | [6] | [7]

C1=Cc2cccc3cccc1c23
inactive: [1] | [2] | [4] | [5] | [6] | [8] | [7]
